Myeloid diff 2 = myeloid differentiation induction | ER-HoxA9 myeloid progenitors, lysozyme-GFP differentiation, flow cytometry | calls only at 10 µM | hit rate 1% among 360,000 | AID 624256;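 active means normalized GFP-positive differentiation at or above the plate's own cutoff, the solvent-only control mean plus 3 SD; inconclusive means no clear call, values can overlap the other calls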;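 further: cells exposed to compound for four days before flow analysis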
GC-A act = GC-A (human) enzyme activation; P16066; HEK293 GC-A cells, cGMP TR-FRET, EC30 ANP; 0% at EC30 ANP, 100% saturating ANP; activation, % at 10 µM; hit rate 0.14% among 370,000; AID 1671463; in the data active means activation above about 40%
GC-B act = GC-B (human) receptor activation | P20594 | HEK293-GC-B cells, CNP EC30, cGMP TR-FRET; 0% at EC30 CNP, 100% saturating CNP | activation, % at 10 µM | hit rate 0.11% among 370,000 | AID 1920062;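 active means activation at 10 µM reaching about 35% in either raw or pattern-adjusted values, limit read from the data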
Exocytosis inh = lytic granule exocytosis inhibition | hit rate 0.66% among 360,000 | AID 651702 | TALL-104 LAMP-1 surface exposure, flow cytometry; cells stimulated with thapsigargin and PMA | inhibition, % at 10 µM;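 active means inhibition above about 55%, limit read from the data; inconclusive means no clear call, values can overlap the other calls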
Exocytosis CP01 = lytic granule exocytosis inhibition | TALL-104 cells, LAMP-1 externalization, flow cytometry; stimulated with PMA plus thapsigargin | hit rate 11% among 1,500 | shares compounds with Exocytosis inh | AID 651954 | inhibition, % at 10 µM; in the data active means inhibition above about 60%
Large screens that a line does not name were inactive (follow-up assays come after a bar, where shown). An excerpt weighted towards active compounds, which were near 1.8% of everything screened.

COC(C[C@@H](O)[C@H](C)[C@@H](O)COCc1ccccc1)OC	Exocytosis inh 70 | Exocytosis CP01 inactive
CCCN1CCCCC(NC(=O)c2c(F)cccc2F)C1=O (stereo not given)	none (no result: Myeloid diff 2, Exocytosis inh)
COc1ccccc1C(=O)N/C(=C/c1ccc(Br)cc1)C(=O)N1CCOCC1	none
COC(=O)C1CN(Cc2cn(Cc3ccc(F)cc3)nn2)CCS(=O)(=O)N1Cc1ccc(F)cc1 (stereo not given)	none (no result: Myeloid diff 2, Exocytosis inh)
CC(=O)Nc1ccc(-c2csc(NC(=O)CN3C(=O)NC4(CCCC4)C3=O)n2)cc1	none
COc1ccc(S(=O)(=O)N2CCCCC2c2cc(C(=O)Nc3ccc(F)c(Cl)c3)no2)cc1 (stereo not given)	none
Fc1cccc(CCN2CCNC[C@@H]2CC2CCCCC2)c1	Exocytosis inh 62 | Exocytosis CP01 inactive
Cc1cc(NC(C)c2ccccc2)n2ncc(-c3ccccc3)c2n1 (stereo not given)	GC-A act 50, Exocytosis inh 95 | Exocytosis CP01 inactive
O=S(=O)(c1ccc(Br)cc1)N1CCN(c2cc(-c3ccccc3)nc3ncnn23)CC1	none
CC(=O)Nc1cccc(OCC(=O)NCCC2=CCCCC2)c1	Exocytosis inh 95 | Exocytosis CP01 inactive
CCC(C)NC(=O)c1ccc2nc(Cc3ccc(OC)cc3)oc2c1 (stereo not given)	none
CC(NC(=O)C(C)N1c2cccc3cccc(c23)S1(=O)=O)c1ccccc1 (stereo not given)	Myeloid diff 2 inconclusive, Exocytosis inh 82 | Exocytosis CP01 inactive
CN(CC(=O)Nc1ccccc1Cl)C(=O)COC(=O)c1ccc([N+](=O)[O-])cc1Cl	none
COCCNC(=O)c1cc2c(-c3ccccc3F)nn(C)c2s1	none
O=C(Nc1cccc(O)c1)c1cccc(S(=O)(=O)N2CCCCCC2)c1	Exocytosis inh 59 | Exocytosis CP01 inactive
CC1=CC(=O)c2ccccc2C1=O	none
CCc1nnc(NC(=O)[C@@H](NS(=O)(=O)c2ccc3c(c2)OCCO3)C(C)C)s1	Exocytosis inh 58 | Exocytosis CP01 inactive
Cc1ccc(C(=O)C[n+]2ccc3ccccc3c2)cc1	none
C#CCNC(=O)C[C@H]1C[C@@]2(C(=O)OC)C(=C[C@H](C3CCCC3)O[C@@H]2C)N(CCC2=CCCCC2)C1=O	none (no result: Myeloid diff 2, Exocytosis inh)
COC(=O)c1ccc(Cn2nnc3c(=O)[nH]c(C4CCCN(S(=O)(=O)c5ccccc5Cl)C4)nc32)cc1 (stereo not given)	Exocytosis inh 57 | Exocytosis CP01 inactive
O=C(NCC1CCCO1)c1cc(S(=O)(=O)Nc2ccc(Br)cc2)ccc1Cl (stereo not given)	Exocytosis inh 83 | Exocytosis CP01 inactive
CCOC(=O)c1cc(C(=O)c2cccs2)n2ccc(C(C)=O)cc12	Exocytosis inh 97 | Exocytosis CP01 inactive
CCCCn1cnc2c(c(-c3ccccc3)c(-c3ccccc3)n2Cc2ccco2)c1=N	Exocytosis inh 64 | Exocytosis CP01 inactive
CCOc1cc(CNCCc2ccc(S(N)(=O)=O)cc2)ccc1OCc1ccc(Cl)cc1	Exocytosis inh 103 | Exocytosis CP01 94
C[C@H](CO)N1C[C@H](C)[C@@H](CN(C)C(=O)Nc2ccnc(N3CCOCC3)c2)OCc2cn(nn2)CCCC1=O	none (no result: Myeloid diff 2, Exocytosis inh)
COc1ccc(-c2coc3c(C(=O)N4CCN(C)CC4)cccc23)c(C)c1	none
O=S(=O)(Nc1cccc(S(=O)(=O)N2CCCCCC2)c1)c1ccccc1	Exocytosis inh 74 | Exocytosis CP01 inactive
CN(CCOc1ccccc1)CC(=O)Nc1ccc([N+](=O)[O-])cc1Cl	Exocytosis inh 73 | Exocytosis CP01 inactive
c1ccc(CNCCC(Cc2ccccc2)c2ccco2)cc1 (stereo not given)	Exocytosis inh 72 | Exocytosis CP01 inactive
CCOC(=O)N1CCN(CC(O)COc2c(C)cc(C)cc2C)CC1 (stereo not given)	Exocytosis inh 62 | Exocytosis CP01 inactive
O=C(Nc1ccc(Cl)cc1)OC1CCC12CCC(c1ccccc1)CC2 (stereo not given)	none (no result: Myeloid diff 2, Exocytosis inh)
N=c1c2c(-c3ccccc3)c(-c3ccccc3)n(Cc3ccco3)c2ncn1Cc1ccco1	Exocytosis inh 91 | Exocytosis CP01 inactive
COc1ccc(NC(=O)c2cc(-c3cc(Cl)ccc3C)n[nH]2)cc1OC	none
CC(C)C[C@H]1CN(CCCC[C@@H]2CNC(=O)C(=O)N2CCc2ccccc2)C(=O)C(=O)N1CCC1CCCCC1	none
CC(C)C(C#CC1CC1)N(Cc1ccc2c(c1)OCO2)C(N)=NC(=O)/C=C/c1ccccc1 (stereo not given)	none (no result: Myeloid diff 2, Exocytosis inh)
CCn1c2ccccc2c2cc(NC(=O)CSc3nnc(-c4cccc(C)c4)o3)ccc21	none
CCOC(=O)c1cc(C(C)=O)n2ccccc12	none
CCCn1nc2cc(C(=O)NCCCCc3ccccc3)ccc2c1OCC	Exocytosis inh 87 | Exocytosis CP01 inactive
CCOC(=O)[C@]12CCCC=C1N(CCc1ccc(OC)c(OC)c1)C(=O)[C@H](CC(=O)N1CCN(C(=O)C3CC3)CC1)C2	none
CC(=O)c1ccc(-c2cc([C@H]3[C@H]4C=CC[C@@H](C)[C@@H]4C(=O)N3Cc3ccccc3)ccc2F)cc1	Exocytosis inh 58 | Exocytosis CP01 inactive
Cc1cc(NCc2ccccc2)n2ncc(-c3ccccc3)c2n1	Exocytosis inh 58 | Exocytosis CP01 inactive
O=C(NC1CCCC1)c1ccc2c(c1)N(Cc1ccccc1)CCS2	Exocytosis inh 70 | Exocytosis CP01 inactive
O=C(COc1ccccc1)Nc1cc(C(F)(F)F)ccc1N1CCCC1	Exocytosis inh 74 | Exocytosis CP01 inactive
COc1cccc(CN2CCN(C(=O)c3ccco3)CC2)c1	Exocytosis inh 87 | Exocytosis CP01 inactive
Cc1noc(C)c1C(C)C1=CCCCC1 (stereo not given)	none (no result: Myeloid diff 2, Exocytosis inh)
N#CC(C(=O)NCCc1ccccc1)c1nc2ccccc2nc1N1CCCCC1 (stereo not given)	none
COc1ccc(CC(=O)Nc2nc(C)cs2)cc1OC	none
COCCNC(=S)N(CCc1c(C)[nH]c2ccc(F)cc12)Cc1ccc(C)cc1	Exocytosis inh 77 | Exocytosis CP01 inactive
COC(=O)c1nn(-c2ccc(OC)cc2)c(=O)cc1O	none
CN(C)c1ccc(C(C(=O)NCC2CCCO2)N(C(=O)c2snc(C(N)=O)c2N)c2ccccc2)cc1 (stereo not given)	none
CCc1nc2c(OCCc3cccc(OC)c3)cccn2c1N(C)C(=O)c1cccs1	none
COc1cc(CNCCc2ccc(S(N)(=O)=O)cc2)ccc1OCc1ccc(Cl)cc1	none
CC1CCN(C(=O)COC(=O)c2cccc(S(=O)(=O)N3CCOCC3)c2)CC1	none
N#Cc1cc(Oc2cccc3cccnc23)c(-n2nnc3ccccc32)cc1C#N	Exocytosis inh 99 | Exocytosis CP01 inactive

Screening data: PubChem, several laboratories
